Measurements as given in PubChem BioAssay.
Calls of active or inactive are those of the source.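 The calls were made as follows, unless noted: active = fluorescence slope higher than the sample average by over 3 SD (cut at about -0.22 in these data, passing the limit was not always enough); inactive = the rest.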

Assays:
[1] = inhibitors of TNFa-induced NFkB p65 translocation, primary screen, imaging, HUVEC, MLSMR starter and 10KST1 sets (AID 438;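 active = inhibition above 20% together with a positive visual image hit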;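 also: compound added about 3h40 before a 20 min TNFalpha stimulation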;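 as to inhibition: signal is the nuclear over cytoplasmic p65 intensity ratio per well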); details: HUVEC TNFa-induced p65 nuclear translocation; cell count: measured here: nuclei count (cytotoxicity indicator), at 2.08 µM; inhibition: at 2 µM, stronger effect = higher value, 0% TNFa-plus-vehicle, 100% no-TNFa wells
[2] = reduction of polyQ htt aggregates in cells – imaging, exon1htt(103Q)mCFP cells, high-content imaging, primary screen (AID 483;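 active = visual image review flags a hit and inhibition of aggregation exceeds 20%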;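 also: compound exposure lasted 3 days before fixation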;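 as to nuclei count: percent of the per-plate median nuclei count of sample wells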); details: exon1htt(103Q)mCFP cell line, aggregate imaging, at 2 µM; inhibition of aggregation: stronger effect = higher value; nuclei count: measured here: cell count, toxicity
[3] = endothelial E-selectin expression blockers – imaging, HUVEC, immunofluorescence, MLSMR starter and 10KST1 sets, primary screen (AID 487;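 active = visually confirmed hit in the image check and inhibition above 20%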;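 as to inhibition: signal is fraction of cell area covered by stained E-selectin grains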;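 as to nuclei count: 100% = median nuclei count of all wells on the same plate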); details: HUVEC TNFalpha-induced E-selectin immunofluorescence imaging, at 2 µM; inhibition: stronger effect = higher value; nuclei count: measured here: cell number, toxicity
[4] = biological target: Voltage-gated potassium channel subunit beta-2 (Rattus norvegicus) (UniProt P62483); test: inhibitors of rat Kvbeta2 reductase activity – biochemical, NADPH fluorescence, primary screen (AID 622); details: recombinant KvBeta, 4-cyanobenzaldehyde reduction, at 10 µM, stronger effect = higher value;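 also: slope of raw intensity against log time taken from 70 to 1610 s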
[5] = biological target: Voltage-gated potassium channel subunit beta-2 (Rattus norvegicus) (UniProt P62483); test: enhancers of rat Kvbeta2 NADPH turnover – biochemical, NADPH fluorescence, primary screen (AID 623;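 active = NADPH fluorescence slope more negative than the mean of all samples by about 3 SD, 99.7% confidence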;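 also: fluorescence intensity change per second fitted from 20 to 320 s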); details: Recombinant KvBeta, NADPH fluorescence decrease slope, 10 min; at 10 µM; stronger effect = lower value
[6] = biological target: Alpha-2C adrenergic receptor (Homo sapiens) (UniProt P18825); test: compounds altering alpha2C-coupled GIRK flux – cell-based, HEK293 alpha2C/GIRK1/2, thallium flux, primary screen (AID 624;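 active = fluorescence slope after compound addition differing from the mean of all screened samples at 99.7% confidence, in either direction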;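 also: slope of fluorescence ratio to pre-addition baseline per second over 15 to 24 s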); details: thallium flux BTC fluorescence, at 10 µM, actives lie on both sides
[7] = blockers of RIG-like receptor reporter activation – cell-based, Sendai virus stimulus, luciferase, 10K MLSCN set, TLR/RLR signaling modifier project, primary screen (AID 602276;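 active = inhibition at or above 50% at 10 µM; inactive = inhibition below 50%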;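 also: firefly luciferase from ISG56 promoter only with Renilla not read in this screen; 0% = Sendai virus plus DMSO and 100% = medium plus DMSO without virus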); details: HEK293 RL24 IRF3 luciferase reporter, at 10 µM, stronger effect = higher value
[8] = TLR3 IRF3 reporter activation blockers – cell-based, poly I:C stimulus, luciferase, 10K MLSCN set, primary screen (AID 602277;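 active = inhibition of the reporter signal at or above 50%; inactive = inhibition below 50%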); details: HEK293-TLR3 RL24 IRF3 luciferase reporter, at 10 µM, stronger effect = higher value

Sequence of Alpha-2C adrenergic receptor (Homo sapiens) (P18825 whole entry, looked up): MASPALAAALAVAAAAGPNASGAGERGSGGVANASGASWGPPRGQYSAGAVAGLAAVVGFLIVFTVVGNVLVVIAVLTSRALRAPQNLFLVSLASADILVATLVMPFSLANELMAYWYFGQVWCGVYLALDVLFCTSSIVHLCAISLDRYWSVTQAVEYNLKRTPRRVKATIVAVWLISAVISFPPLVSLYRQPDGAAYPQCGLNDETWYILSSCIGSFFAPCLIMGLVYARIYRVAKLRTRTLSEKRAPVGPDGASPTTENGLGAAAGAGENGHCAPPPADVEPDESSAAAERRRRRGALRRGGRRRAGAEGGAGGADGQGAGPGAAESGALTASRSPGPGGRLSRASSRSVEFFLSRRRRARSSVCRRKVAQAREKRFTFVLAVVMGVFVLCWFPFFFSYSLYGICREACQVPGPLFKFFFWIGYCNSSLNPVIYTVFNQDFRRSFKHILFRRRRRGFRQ
Sequence of Voltage-gated potassium channel subunit beta-2 (Rattus norvegicus) (P62483 whole entry, looked up): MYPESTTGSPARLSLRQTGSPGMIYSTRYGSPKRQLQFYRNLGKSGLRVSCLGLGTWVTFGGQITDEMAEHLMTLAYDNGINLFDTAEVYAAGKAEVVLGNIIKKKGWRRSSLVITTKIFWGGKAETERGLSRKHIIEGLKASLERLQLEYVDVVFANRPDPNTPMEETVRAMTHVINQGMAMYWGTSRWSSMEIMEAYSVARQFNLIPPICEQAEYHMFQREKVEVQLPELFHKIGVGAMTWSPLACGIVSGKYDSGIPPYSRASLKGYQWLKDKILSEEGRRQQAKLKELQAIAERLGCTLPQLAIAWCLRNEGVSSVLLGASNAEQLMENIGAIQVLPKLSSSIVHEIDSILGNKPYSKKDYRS

SMILES | cell count [1] | inhibition [1] | inhibition of aggregation [2] | nuclei count [2] | inhibition [3] | nuclei count [3] | fluorescence slope [4] | NADPH fluorescence slope [5] | slope [6] | inhibition [7] | inhibition [8]
O=S1(=O)C=C(Oc2ccc(F)cc2)c2ccccc21 | 377 | -2.7% (inactive) | -8.6% (inactive) | 108% | -0.9% (inactive) | 111% | -0.321 (inactive) | -7.4e-05 (inactive) | 0.00496 (inactive) | 5.55% (inactive) | 7.32% (inactive)
COc1cccc(NS(=O)(=O)c2ccc3[nH]cc(C(=O)NC4CC4)c(=O)c3c2)c1 | 305 | 4% (inactive) | -2.9% (inactive) | 113% | -42.4% (inactive) | 126% | -0.603 (inactive) | -7e-05 (inactive) | 0.00731 (inactive) | 13.8% (inactive) | 32.8% (inactive)
O=C(CCCOc1ccccc1)N1CCN(c2ccccn2)CC1 | 232 | -4.8% (inactive) | 15.3% (inactive) | 53.2% | -18.6% (inactive) | 78% | -0.487 (inactive) | -3.3e-07 (inactive) | 0.00525 (inactive) | 2.47% (inactive) | -54.1% (inactive)
COc1cc(Br)cc(CN2CCN(C/C=C/c3ccccc3)CC2)c1O | 273 | 5.8% (inactive) | -5% (inactive) | 98.5% | 3% (inactive) | 108% | -0.606 (inactive) | -8.8e-06 (inactive) | 0.00359 (inactive) | -0.336% (inactive) | -8.7% (inactive)
Cc1ccccc1OCc1nnc2n1CC(C)S2 (stereo not drawn) | 547 | 6.8% (inactive) | -4.9% (inactive) | 131% | -53.4% (inactive) | 105% | -0.562 (inactive) | -4e-05 (inactive) | 0.00737 (inactive) | 8.61% (inactive) | 13.6% (inactive)
COc1ccc(C2CC(c3ccc(Cl)cc3Cl)Nc3nc(N)nn32)cc1 (stereo not drawn) | 578 | 2.3% (inactive) | -1.8% (inactive) | 105% | -10.3% (inactive) | 102% | -0.593 (inactive) | 1.1e-05 (inactive) | 0.00847 (inactive) | 13.9% (inactive) | 36.6% (inactive)
O=C(c1cnn2c1NC(c1ccco1)CC2C(F)(F)F)N1CCN(c2cccc(Cl)c2)CC1 (stereo not drawn) | 313 | -3.8% (inactive) | -7.8% (inactive) | 114% | -38.6% (inactive) | 126% | -0.382 (inactive) | -6e-05 (inactive) | 0.00418 (inactive) | 46.3% (inactive) | 19.8% (inactive)
Cc1nc(NC(=O)C23CCC(C)(C(=O)O2)C3(C)C)sc1C (stereo not drawn) | 595 | -13.1% (inactive) | 15.4% (inactive) | 105% | -22.1% (inactive) | 106% | -0.462 (inactive) | 8.7e-06 (inactive) | 0.00641 (inactive) | 12.9% (inactive) | 29.5% (inactive)
CCOC(=O)CSc1nnc(Cn2c(=O)sc3ccccc32)n1C | 475 | -8.3% (inactive) | 20.2% (inactive) | 106% | -24.8% (inactive) | 114% | -0.576 (inactive) | -4.8e-05 (inactive) | 0.00614 (inactive) | 8.16% (inactive) | 33.4% (inactive)
COc1cccc(-c2nc(CSCC(=O)N3CCc4ccccc43)c(C)o2)c1 | 326 | 8.5% (inactive) | -5.9% (inactive) | 108% | 22.5% (inactive) | 108% | -0.432 (inactive) | 2.9e-06 (inactive) | 0.00374 (inactive) | -10.3% (inactive) | -34.4% (inactive)
COc1cc2c(cc1OC)CN(CC(=O)Nc1cccc(C)c1)CC2 | 384 | 3.5% (inactive) | -6.2% (inactive) | 98.6% | -74.2% (inactive) | 102% | -0.495 (inactive) | -1.8e-05 (inactive) | 0.00456 (inactive) | 7.7% (inactive) | 9.94% (inactive)
C=CCc1cc(OC)ccc1OCC(O)CN1CCN(c2ccc(OC)cc2)CC1 (stereo not drawn) | 402 | 2.5% (inactive) | 1.9% (inactive) | 105% | -16.2% (inactive) | 106% | -0.629 (inactive) | 7.7e-07 (inactive) | 0.00605 (inactive) | 12.2% (inactive) | 22.6% (inactive)
CC(C)Cn1c(=O)c(C2=NS(=O)(=O)c3ccccc3N2)c(O)c2ccccc21 | 407 | -0.4% (inactive) | 10.3% (inactive) | 93.8% | -61.6% (inactive) | 125% | -0.353 (inactive) | -0.000128 (inactive) | 0.00697 (inactive) | 15.1% (inactive) | 18% (inactive)
O=C(NCc1ccccn1)C(C(=O)c1ccc(F)cc1)n1ccccc1=O (stereo not drawn) | 531 | -1.5% (inactive) | 3.1% (inactive) | 70.7% | -117% (inactive) | 219% | -0.472 (inactive) | -3.8e-05 (inactive) | 0.0066 (inactive) | -10.6% (inactive) | 3.51% (inactive)
c1ccc2ncc(-n3cnnn3)cc2c1 | 705 | -4.7% (inactive) | 7.3% (inactive) | 110% | -118% (inactive) | 117% | -0.411 (inactive) | -2e-05 (inactive) | 0.00684 (inactive) | 9.03% (inactive) | 11.8% (inactive)
CN(C)c1cccc2c(S(=O)(=O)Nc3ccccn3)cccc12 | 679 | 11.1% (inactive) | 11.7% (inactive) | 101% | 22.1% (inactive) | 86.9% | -0.318 (inactive) | -1.7e-05 (inactive) | 0.00542 (inactive) | 11.3% (inactive) | 19.3% (inactive)
Cc1cc(Br)ccc1NC(=O)CNC(=O)CSc1n[nH]c(N)n1 | 390 | -12.1% (inactive) | -13.4% (inactive) | 74.3% | -25.1% (inactive) | 115% | -0.58 (inactive) | -3.3e-05 (inactive) | 0.00679 (inactive) | 13.4% (inactive) | 37.1% (inactive)
O=C(CSc1nnc(CNC(=O)c2c(F)cccc2Cl)o1)c1ccccc1 | 672 | -19.6% (inactive) | 40.1% (active) | 100% | -111% (inactive) | 123% | -0.406 (inactive) | -5.2e-05 (inactive) | 0.00534 (inactive) | 3.28% (inactive) | 18.3% (inactive)
CCCCn1c(SCC(=O)Nc2cc(C)on2)nnc1-c1cccnc1 | 414 | -3.9% (inactive) | 1.7% (inactive) | 121% | -26.4% (inactive) | 123% | -0.00106 (inactive) | -3.1e-05 (inactive) | 0.00399 (inactive) | 11.3% (inactive) | 6.93% (inactive)
Cc1nnc(SCC(=O)Nc2sc3c(c2C#N)CCCC3)[nH]c1=O | 368 | 2.8% (inactive) | -12.9% (inactive) | 114% | -31.8% (inactive) | 108% | -0.441 (inactive) | 1.2e-05 (inactive) | 0.00274 (inactive) | 8.57% (inactive) | 39.4% (inactive)
Cc1ccc(NC(=O)CSc2nnc(-c3ccccn3)n2C)cc1 | 644 | 14.4% (inactive) | 6.7% (inactive) | 92.4% | 0.6% (inactive) | 111% | -0.418 (inactive) | -2.7e-05 (inactive) | 0.00462 (inactive) | 0.794% (inactive) | -5.25% (inactive)
O=C1CCCN1CCCNc1ncnc2c1[nH]c1ccc(Cl)cc12 | 465 | 0.8% (inactive) | -18.4% (inactive) | 101% | -164% (inactive) | 119% | -0.391 (inactive) | 3.6e-05 (inactive) | 0.00715 (inactive) | -14.5% (inactive) | -66.1% (inactive)
O=C(O)COc1ccc(S(=O)(=O)NCCc2ccccc2)cc1 | 596 | -0.8% (inactive) | 20.5% (inactive) | 81.4% | -54.3% (inactive) | 119% | -0.543 (inactive) | -6.9e-05 (inactive) | 0.00764 (inactive) | 13% (inactive) | 24.1% (inactive)
COc1cc2c(cc1OC)-c1nnc(-c3cccs3)n1C(C)(C)C2 | 814 | 1.2% (inactive) | -30.2% (inactive) | 106% | -58.9% (inactive) | 114% | -0.601 (inactive) | -1.8e-05 (inactive) | 0.00581 (inactive) | 6.77% (inactive) | 18.5% (inactive)
COc1cccc(OC)c1OCCNCCO | 632 | -3.4% (inactive) | 7.9% (inactive) | 118% | 8.1% (inactive) | 90.6% | -0.436 (inactive) | 3.2e-05 (inactive) | 0.00544 (inactive) | 13.1% (inactive) | 20.6% (inactive)
O=C(Nc1ccc(N2CCCCC2)cc1)c1ccc(F)cc1 | 420 | 0.3% (inactive) | -17.8% (inactive) | 111% | -134% (inactive) | 122% | -0.401 (inactive) | -0.000159 (inactive) | 0.00518 (inactive) | -44.9% (inactive) | -140% (inactive)
C=CCSC1=C(C#N)C(c2ccccc2OCC)CC(=O)N1 (stereo not drawn) | 328 | -4.1% (inactive) | 12.8% (inactive) | 99% | 12.5% (inactive) | 105% | -0.306 (inactive) | 1.7e-05 (inactive) | 0.00314 (inactive) | 6.62% (inactive) | 24.6% (inactive)
O=C(NCCN1CCOCC1)NC1(C(F)(F)F)Oc2ccc(Cl)cc2O1 (stereo not drawn) | 457 | 16.3% (inactive) | 11% (inactive) | 96.4% | -51.7% (inactive) | 118% | -0.467 (inactive) | -5.6e-05 (inactive) | 0.00481 (inactive) | 24.6% (inactive) | 37.9% (inactive)
